Inconclusive results are not listed. Calls of active or inactive are those of the source. Unless noted, the rule behind the calls is not given here.
Columns and labels:
[1] = biological target: ATP-dependent translocase ABCB1 (Homo sapiens) (UniProt P08183); assay: MDR1 (ABCB1) efflux transporter inhibition, cell-based (AID 377; in the data active = fluorescence slope change above about 50%); details: MDR1-expressing cells, fluorescent substrate accumulation slope; hits give high values; concentration not given here
[2] = hESC survival regulators, cell-based (AID 493140); details: human embryonic stem cell survival screen; hits give high values;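 note: cells exposed to compounds for four days before counting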
[3] = circadian clock period modulators, cell-based, LOPAC library, luminescence reporter (AID 2774); details: circadian reporter cells, at 7 µM, actives lie on both sides;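 note: values are relative to mean of DMSO wells on each plate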

Chain of ATP-dependent translocase ABCB1 (Homo sapiens) (P08183 whole entry, looked up): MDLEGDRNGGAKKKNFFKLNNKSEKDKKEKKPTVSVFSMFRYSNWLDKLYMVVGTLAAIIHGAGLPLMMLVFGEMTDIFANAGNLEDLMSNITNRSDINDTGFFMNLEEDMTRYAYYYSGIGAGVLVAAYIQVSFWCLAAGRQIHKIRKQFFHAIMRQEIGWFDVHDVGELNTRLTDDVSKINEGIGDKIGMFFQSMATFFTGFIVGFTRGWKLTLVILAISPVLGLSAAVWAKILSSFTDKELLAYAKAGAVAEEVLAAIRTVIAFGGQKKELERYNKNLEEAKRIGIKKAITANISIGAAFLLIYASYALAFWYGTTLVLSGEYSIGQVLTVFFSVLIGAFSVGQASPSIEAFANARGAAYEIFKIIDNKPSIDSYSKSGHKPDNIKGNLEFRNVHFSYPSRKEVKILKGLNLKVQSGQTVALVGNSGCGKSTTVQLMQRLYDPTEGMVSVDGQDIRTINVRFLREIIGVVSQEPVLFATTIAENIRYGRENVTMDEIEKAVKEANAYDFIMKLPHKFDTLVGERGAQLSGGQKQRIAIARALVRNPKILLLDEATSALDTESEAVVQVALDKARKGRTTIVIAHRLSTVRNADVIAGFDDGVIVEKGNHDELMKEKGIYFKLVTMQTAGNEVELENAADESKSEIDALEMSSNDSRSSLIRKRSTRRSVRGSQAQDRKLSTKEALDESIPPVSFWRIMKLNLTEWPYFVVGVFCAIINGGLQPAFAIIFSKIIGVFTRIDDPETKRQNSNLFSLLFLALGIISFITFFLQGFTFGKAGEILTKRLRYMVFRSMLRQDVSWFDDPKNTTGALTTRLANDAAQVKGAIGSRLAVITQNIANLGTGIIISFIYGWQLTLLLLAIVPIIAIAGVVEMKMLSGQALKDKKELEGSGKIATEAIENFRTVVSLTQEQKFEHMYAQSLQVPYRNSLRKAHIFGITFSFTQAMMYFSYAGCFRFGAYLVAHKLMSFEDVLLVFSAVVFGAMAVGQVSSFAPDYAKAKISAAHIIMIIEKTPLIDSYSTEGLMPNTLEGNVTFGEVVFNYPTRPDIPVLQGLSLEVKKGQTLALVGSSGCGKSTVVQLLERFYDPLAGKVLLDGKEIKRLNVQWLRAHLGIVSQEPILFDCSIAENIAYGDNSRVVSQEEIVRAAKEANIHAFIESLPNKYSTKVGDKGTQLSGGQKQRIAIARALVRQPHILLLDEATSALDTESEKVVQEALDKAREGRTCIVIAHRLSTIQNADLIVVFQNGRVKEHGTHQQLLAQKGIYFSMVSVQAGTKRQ

CCN(CCCc1ccccc1)CCCc1ccccc1
fluorescence slope change [1]: 72.6% (active) | survival [2]: 6.17 (inactive)

COc1cc2c3cc1Oc1cc(ccc1O)C[C@@H]1c4c(cc(OC)c(O)c4Oc4ccc(cc4)C[C@@H]3N(C)CC2)CC[N+]1(C)C
fluorescence slope change [1]: 8.4% (inactive)

Nc1ncnc2c1ncn2[C@@H]1O[C@H](COP(=O)(O)O)[C@@H](O)[C@H]1O
fluorescence slope change [1]: 73% (active) | survival [2]: 7.33 (inactive)

CCC(=O)O[C@]1(C(=O)SCF)[C@H](C)C[C@H]2[C@@H]3C[C@H](F)C4=CC(=O)C=C[C@]4(C)[C@@]3(F)[C@@H](O)C[C@@]21C
survival [2]: 6.58 (inactive)

CC1(C)O[C@@H]2C[C@H]3[C@@H]4CCC5=CC(=O)CC[C@]5(C)[C@@]4(F)[C@@H](O)C[C@]3(C)[C@]2(C(=O)CCl)O1
fluorescence slope change [1]: 26.3% (inactive) | survival [2]: 5.5 (inactive)

CC[C@]12CCCN3CCc4c(n(c5ccccc45)[C@@](O)(C(=O)OC)C1)[C@@H]32
fluorescence slope change [1]: 8.1% (inactive) | survival [2]: 10.1 (inactive)

Cc1cc2c(C(C)C)c(O)c(O)c(C=O)c2c(O)c1-c1c(C)cc2c(C(C)C)c(O)c(O)c(C=O)c2c1O
fluorescence slope change [1]: 93.5% (active) | survival [2]: 5.5 (inactive)

CC1(C)NC(=O)N(c2ccc([N+](=O)[O-])c(C(F)(F)F)c2)C1=O
period change [3]: 0.085 h (inactive) | survival [2]: 0.917 (inactive)

CCOC(=O)n1ccn(C)c1=S
fluorescence slope change [1]: 99.3% (active) | survival [2]: 11.8 (inactive)

Oc1cc(O)c2c(c1)O[C@H](c1ccc(O)c(O)c1)[C@H](O)C2
fluorescence slope change [1]: -0.6% (inactive)

CN1[C@@H]2CC[C@H]1CC(OC(=O)C(O)c1ccccc1)C2 (some centres not stated)
survival [2]: 24.7 (inactive)

COCCCC/C(=N\OCCN)c1ccc(C(F)(F)F)cc1
period change [3]: -0.015 h (inactive) | survival [2]: 6.67 (inactive)

CN1CCCCC1CCN1c2ccccc2Sc2ccc(S(C)=O)cc21 (configuration not stated)
fluorescence slope change [1]: 54.4% (active) | survival [2]: 3.42 (inactive)

CC(C)(C)NC(=O)[C@H]1CC[C@H]2[C@@H]3CC[C@H]4NC(=O)C=C[C@]4(C)[C@H]3CC[C@]12C
survival [2]: 7 (inactive)

COc1ccc2nc(S(=O)Cc3ncc(C)c(OC)c3C)[nH]c2c1 (configuration not stated)
fluorescence slope change [1]: 50.5% (active) | survival [2]: 10.2 (inactive)

CCc1oc2ccccc2c1C(=O)c1cc(Br)c(O)c(Br)c1
fluorescence slope change [1]: 56.7% (active) | survival [2]: 13.1 (inactive)

Nc1nc2c(ncn2COC(CO)CO)c(=O)[nH]1
period change [3]: -0.27 h (inactive) | survival [2]: 3.83 (inactive)

Cc1[nH]c(=O)c(C#N)cc1-c1ccncc1
period change [3]: -0.005 h (inactive) | survival [2]: 9.17 (inactive)

CC(=O)[C@@]1(O)CC[C@H]2[C@@H]3C[C@H](C)C4=CC(=O)C=C[C@]4(C)[C@@]3(F)[C@@H](O)C[C@@]21C
fluorescence slope change [1]: 10.7% (inactive) | survival [2]: 6.17 (inactive)

Cc1ccc(S(=O)(=O)NC(=O)NN2CC3CCCC3C2)cc1 (configuration not stated)
fluorescence slope change [1]: 10.5% (inactive) | survival [2]: 5.67 (inactive)

CN1CCN(C(c2ccccc2)c2ccccc2)CC1
fluorescence slope change [1]: 59.4% (active) | survival [2]: 4.58 (inactive)

CNC1(C)C2CCC(C2)C1(C)C (configuration not stated)
period change [3]: 0.19 h (inactive) | survival [2]: 42 (inactive)

C[C@]12C[C@H](O)[C@H]3[C@@H](CCC4=CC(=O)CC[C@@]43C)[C@@H]1CC[C@@H]2C(=O)CO
period change [3]: -0.34 h (inactive) | survival [2]: 6.08 (inactive)

CCCCNc1c(C(=O)OCC)c(C)nc2c1cnn2CC
period change [3]: 0.105 h (inactive) | survival [2]: 17.3 (inactive)

CCOC(=O)NNc1nncc2ccccc12
survival [2]: 22 (inactive)

COc1cc(C)nc(-n2nc(C)cc2OC)n1
survival [2]: 33.2 (inactive)

CC(C)(C(=O)c1cccnc1)c1cccnc1
survival [2]: 5 (inactive)

Cc1cccc(C)c1NC(=O)C(C)N (configuration not stated)
survival [2]: 11.7 (inactive)

CCN1CCN(C(=O)N[C@@H](C(=O)N[C@@H]2C(=O)N3C(C(=O)O)=C(CSc4nnnn4C)CS[C@H]23)c2ccc(O)cc2)C(=O)C1=O
survival [2]: 9.17 (inactive)

CCC1=C(C)CN(C(=O)NCCc2ccc(S(=O)(=O)NC(=O)NC3CCC(C)CC3)cc2)C1=O (configuration not stated)
survival [2]: 5.08 (inactive)

CCCOc1ccc(C(=O)OCCN(CC)CC)cc1N
survival [2]: 5.92 (inactive)

CNNCc1ccc(C(=O)NC(C)C)cc1
survival [2]: 6.5 (inactive)

Nc1ccc(O)c(C(=O)O)c1
survival [2]: 4.33 (inactive)

C[C@H](N)[C@H](O)c1cccc(O)c1
survival [2]: 28.4 (inactive)

Cc1nccn1CC1CCc2c(c3ccccc3n2C)C1=O (configuration not stated)
survival [2]: 36.2 (inactive)

CCCc1c(OCCCCc2nn[nH]n2)ccc(C(C)=O)c1O
survival [2]: 110 (inactive)

C[C@]12CC[C@@H]3c4ccc(O)cc4CC[C@H]3[C@@H]1C[C@@H](O)[C@@H]2O
survival [2]: 7.75 (inactive)

CCOc1cc(CC(=O)N[C@@H](CC(C)C)c2ccccc2N2CCCCC2)ccc1C(=O)O
survival [2]: 7.75 (inactive)

Nc1[nH]c(=O)ncc1F
survival [2]: 2.42 (inactive)

CN1CCC(=C2c3ccccc3CCc3sccc32)CC1
survival [2]: 5.08 (inactive)

Cc1ncc([N+](=O)[O-])n1CC(O)CCl (configuration not stated)
survival [2]: 23.5 (inactive)

O=C(O)CCCC[C@@H]1SC[C@@H]2NC(=O)N[C@@H]21
survival [2]: 18.6 (inactive)

CCCCN(CCCC)CCC(O)c1cc2c(Cl)cc(Cl)cc2c2cc(C(F)(F)F)ccc12 (configuration not stated)
survival [2]: 1.5 (inactive)

COc1cccc2c1C(=O)c1c(O)c3c(c(O)c1C2=O)C[C@@](O)(C(=O)CO)C[C@@H]3O[C@H]1C[C@H](N)[C@H](O)[C@H](C)O1
survival [2]: 0.167 (inactive)

C#C[C@]1(O)CC[C@H]2[C@@H]3CCc4cc(OC)ccc4[C@H]3CC[C@@]21C
survival [2]: 3.33 (inactive)

O=C(O)[C@@H]1[C@H]2C[C@H]3c4[nH]c5ccccc5c4CCN3C[C@@H]2CC[C@@H]1O
survival [2]: 2.42 (inactive)

O=C(CCCCC(=O)Nc1c(I)cc(I)c(C(=O)O)c1I)Nc1c(I)cc(I)c(C(=O)O)c1I
survival [2]: 5.33 (inactive)

CC(C)N=C(N)/N=C(\N)Nc1ccc(Cl)cc1
survival [2]: 3 (inactive)

O=C(O)/C=C/c1ccc(Cn2ccnc2)cc1
survival [2]: 12.1 (inactive)

N#Cc1ccc(C(c2ccc(C#N)cc2)n2cncn2)cc1
survival [2]: 1.25 (inactive)

COc1ncnc(NS(=O)(=O)c2ccc(N)cc2)c1OC
survival [2]: 14.8 (inactive)

Cc1c(Nc2ncccc2C(=O)O)cccc1C(F)(F)F
survival [2]: 3.67 (inactive)

COc1ccc(CC2c3cc(OC)c(OC)cc3CC[N+]2(C)CCC(=O)OCCCCCOC(=O)CC[N+]2(C)CCc3cc(OC)c(OC)cc3C2Cc2ccc(OC)c(OC)c2)cc1OC (configuration not stated)
survival [2]: 12.4 (inactive)

Cc1c(Cl)cccc1Nc1ccccc1C(=O)O
survival [2]: 17.2 (inactive)

Oc1ccc(OCc2ccccc2)cc1
survival [2]: 3.58 (inactive)

CC1(C)O[C@@H]2C[C@H]3[C@@H]4C[C@H](F)C5=CC(=O)CC[C@]5(C)[C@H]4[C@@H](O)C[C@]3(C)[C@]2(C(=O)CO)O1
survival [2]: 4.42 (inactive)

O=C1C(=O)c2ccccc2C(O)=C1C1CCC(c2ccc(Cl)cc2)CC1 (configuration not stated)
survival [2]: 8.83 (inactive)

COC(=O)C1=C(C)NC(C)=C(C(=O)OC(C)C)C1c1cccc2nonc12 (configuration not stated)
survival [2]: 16.1 (inactive)

O=C(CCCN1CCN(c2ccccn2)CC1)c1ccc(F)cc1
survival [2]: 14.6 (inactive)

Cc1c(N(C)C)c(=O)n(-c2ccccc2)n1C
survival [2]: 13.6 (inactive)

CC(C)NCC(O)COc1ccc(COCCOC(C)C)cc1 (configuration not stated)
survival [2]: 6.5 (inactive)

CCc1c(C)[nH]c2c1C(=O)C(CN1CCOCC1)CC2 (configuration not stated)
survival [2]: 6.5 (inactive)

COc1ccc(C(=O)c2ccccc2O)c(O)c1
survival [2]: 1.42 (inactive)
